Results: PubChem BioAssay
Calls of active or inactive are those of the source. Unless noted, how the calls were made is not given here.

What was measured:
[1] = system: Wnt5a (protein binding on small-molecule microarray); test: Wnt5a binders on small-molecule microarray, primary screen, biophysical, 635/667 nm fluorescence (AID 1142); details: 635 nm fluorescence, higher = more signal;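 further: fluorescence read at 667 nm with signal to noise per printed feature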
[2] = cell viability in Huh7 cells, primary screen, cytotoxicity control for HCV replication inhibitor project, CellTiter-Glo luminescence, basal, 48 h (AID 1143); details: Huh7 HCV replicon, higher = more signal, called active from +8 up or from −8 down;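 further: Huh7 hepatoma cells carrying a hepatitis C replication reporter with no stimulus; test concentration not given here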
[3] = P. aeruginosa biofilm formation inhibitors, primary screen, PAO1 strain, BacTiter-Glo luminescence, LB-PBS (AID 1144); details: 12 h, higher = more signal
[4] = CREB reporter modulators without forskolin, primary screen, cell-based, PC12, CRE-LacZ reporter, unstimulated (AID 1145); details: no forskolin, luminescence, 4.5 h, higher = more signal, called active from +8 up or from −8 down
[5] = CREB reporter modulators under forskolin, primary screen, cell-based, PC12, CRE-LacZ reporter, forskolin-stimulated (AID 1146); details: luminescence, 4.5 h, higher = more signal, called active from +8 up or from −8 down;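 further: PC12 cells with 6xCRE LacZ reporter stimulated by forskolin 10 µM; beta-galactosidase reporter signal reflecting CREB driven transcription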
[6] = target: Streptavidin (Streptomyces avidinii) (UniProt P22629); test: streptavidin binders on small-molecule microarray, primary screen, artefact control for SMM compound annotation, biophysical, 635/667 nm fluorescence (AID 1147); details: streptavidin binding, higher = more signal;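 further: signal reflects streptavidin binding to arrayed compounds as a control protein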
[7] = small-molecule binders of probe aInhba, primary screen, biochemical, small-molecule microarray, 635/667 nm fluorescence (AID 1148); details: higher = more signal;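 further: score merges 667nm spot fluorescence with signal-to-noise for antibody binding to printed compounds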
Torsin-1A (Homo sapiens) [8] = target: Torsin-1A (Homo sapiens) (UniProt O14656); test: torsin A binders from cell lysate, primary screen, small-molecule microarray, wild-type, 635/667 nm (AID 1149); details: COS7 hTOR1A-WT lysate, 635 nm fluorescence, higher = more signal
Torsin-1A (Homo sapiens) [9] = target: Torsin-1A (Homo sapiens) (UniProt O14656); test: small-molecule binders of mutant TOR1A in lysate, primary screen, cell lysate, small-molecule microarray, COS7 lysate, 635/667 nm fluorescence (AID 1150); details: COS7 hTOR1A mutant lysate, 635 nm fluorescence, higher = more signal;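 further: score pools 667 nm emission and signal to noise measuring lysate protein binding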
[10] = system: Sonic hedgehog protein (Shh); test: small-molecule binders of Shh protein, primary screen, biochemical, small-molecule microarray, 635/667 nm fluorescence (AID 1151); details: small-molecule microarray binding, 635 nm fluorescence; higher = more signal;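 further: Shh protein binding to compounds spotted on small-molecule microarray slides; score combines spot fluorescence intensity with signal-to-noise across triplicate slides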
[11] = E. coli DRC41 culture turbidity changes, primary screen, E. coli filamentation inducer project, strain DRC41, OD650, 48 h (AID 1152);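 further: E. coli MC1000 strain DRC41 lacking acrAB efflux pump and sulA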; details: E. coli DRC41 (acrAB sulA), higher = more signal, called active from +8 up or from −8 down
[12] = small-molecule binders of probe aLefty1, primary screen, biochemical, small-molecule microarray, 635/667 nm fluorescence (AID 1153); details: higher = more signal;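 further: score merges spot fluorescence with signal-to-noise ratio from the scanned slide images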
[13] = PSAC antagonists in infected red cells, primary screen, cell-based, P. falciparum Indochina, OD700, 1 h (AID 1154); details: P. falciparum Indochina infected RBC osmotic lysis, higher = more signal, called active from +8 up or from −8 down
[14] = PSAC antagonists in infected red cells, primary screen, cell-based, P. falciparum Indochina, OD700, 2 h (AID 1155);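 further: lysis reports solute entry through the parasite surface anion channel PSAC; channel blockers reduce lysis of infected cells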; details: P. falciparum Indochina infected erythrocytes, osmotic lysis OD700; higher = more signal, called active from +8 up or from −8 down
[15] = osmotic lysis modulators in infected erythrocytes, primary screen, PSAC antagonist project, cell-based, P. falciparum Indochina, OD700, 3 h (AID 1156); details: higher = more signal, called active from +8 up or from −8 down
[16] = PSAC antagonists in infected red cells, primary screen, cell-based, P. falciparum Indochina, OD700, 18 h (AID 1157); details: P. falciparum Indochina infected erythrocytes, osmotic lysis OD700, 18 h; higher = more signal, called active from +8 up or from −8 down
[17] = modulators of S6 phosphorylation in cells, primary screen, cell-based, A549, cytoblot, luminescence, serum-stimulated (AID 1158); details: A549 phospho-S6 cytoblot, 5 h, higher = more signal;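 further: serum-stimulated A549 lung adenocarcinoma cells; signal is phosphorylated S6 detected by cytoblot immunostaining with HRP secondary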
[18] = target: NADPH oxidase 2 (Homo sapiens) (UniProt P04839); test: NOX2-dependent H2O2 signal modulators, primary screen, NOX inhibitor project, cell-based, HEK293-NOX2, PMA-stimulated, Amplex Red fluorescence (AID 1159); details: 45 min, higher = more signal, called active from +8 up or from −8 down; further: test concentration not given here
[19] = target: NADPH oxidase 4 (Homo sapiens) (UniProt Q9NPH5); test: NOX4-dependent H2O2 signal modulators, primary screen, NOX inhibitor project, cell-based, HEK293-NOX4, tetracycline-induced, Amplex Red fluorescence (AID 1160); details: 45 min, higher = more signal, called active from +8 up or from −8 down
[20] = target: NADPH oxidase 5 (Homo sapiens) (UniProt Q96PH1); test: NOX5-dependent H2O2 signal modulators, primary screen, NOX inhibitor project, cell-based, HEK293-NOX5, Amplex Red fluorescence (AID 1161); details: HEK293-NOX5, ionomycin, 45 min, higher = more signal
Chain of NADPH oxidase 5 (Homo sapiens) (Q96PH1 whole entry, looked up): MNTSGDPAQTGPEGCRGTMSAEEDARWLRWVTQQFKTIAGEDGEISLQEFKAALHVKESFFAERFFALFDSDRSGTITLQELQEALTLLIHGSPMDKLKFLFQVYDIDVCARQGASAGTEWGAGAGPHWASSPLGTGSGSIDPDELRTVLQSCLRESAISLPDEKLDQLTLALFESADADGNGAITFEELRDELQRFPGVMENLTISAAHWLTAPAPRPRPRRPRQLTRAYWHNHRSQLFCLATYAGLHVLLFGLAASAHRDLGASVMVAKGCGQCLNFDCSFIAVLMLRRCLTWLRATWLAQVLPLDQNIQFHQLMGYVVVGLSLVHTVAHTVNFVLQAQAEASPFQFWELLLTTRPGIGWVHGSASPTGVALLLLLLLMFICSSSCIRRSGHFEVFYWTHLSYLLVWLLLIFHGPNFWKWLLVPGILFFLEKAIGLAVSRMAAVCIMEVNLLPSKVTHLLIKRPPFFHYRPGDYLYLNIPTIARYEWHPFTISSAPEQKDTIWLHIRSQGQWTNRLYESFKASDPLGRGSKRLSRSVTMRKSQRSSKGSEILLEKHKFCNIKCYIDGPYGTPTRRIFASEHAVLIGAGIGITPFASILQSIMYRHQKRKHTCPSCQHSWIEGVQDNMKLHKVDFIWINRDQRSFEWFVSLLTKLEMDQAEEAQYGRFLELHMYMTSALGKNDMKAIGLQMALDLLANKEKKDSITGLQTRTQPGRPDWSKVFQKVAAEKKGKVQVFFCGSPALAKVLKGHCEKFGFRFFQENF

Chain of Streptavidin (Streptomyces avidinii) (P22629 whole entry, looked up): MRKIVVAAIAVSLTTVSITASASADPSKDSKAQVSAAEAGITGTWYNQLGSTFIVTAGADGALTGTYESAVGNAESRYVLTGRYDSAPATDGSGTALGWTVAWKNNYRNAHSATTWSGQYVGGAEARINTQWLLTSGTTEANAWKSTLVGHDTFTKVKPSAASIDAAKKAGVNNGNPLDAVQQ
Chain of Torsin-1A (Homo sapiens) (O14656 whole entry, looked up): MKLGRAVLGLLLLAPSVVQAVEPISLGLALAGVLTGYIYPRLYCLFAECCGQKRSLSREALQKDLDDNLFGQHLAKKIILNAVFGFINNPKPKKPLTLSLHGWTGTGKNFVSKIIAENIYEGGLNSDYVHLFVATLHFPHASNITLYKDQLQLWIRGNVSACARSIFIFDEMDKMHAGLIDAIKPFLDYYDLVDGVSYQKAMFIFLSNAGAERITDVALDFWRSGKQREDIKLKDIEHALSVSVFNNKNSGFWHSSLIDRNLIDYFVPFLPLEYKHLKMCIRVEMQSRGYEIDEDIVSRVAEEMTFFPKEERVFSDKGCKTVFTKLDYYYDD
Chain of NADPH oxidase 4 (Homo sapiens) (Q9NPH5 whole entry, looked up): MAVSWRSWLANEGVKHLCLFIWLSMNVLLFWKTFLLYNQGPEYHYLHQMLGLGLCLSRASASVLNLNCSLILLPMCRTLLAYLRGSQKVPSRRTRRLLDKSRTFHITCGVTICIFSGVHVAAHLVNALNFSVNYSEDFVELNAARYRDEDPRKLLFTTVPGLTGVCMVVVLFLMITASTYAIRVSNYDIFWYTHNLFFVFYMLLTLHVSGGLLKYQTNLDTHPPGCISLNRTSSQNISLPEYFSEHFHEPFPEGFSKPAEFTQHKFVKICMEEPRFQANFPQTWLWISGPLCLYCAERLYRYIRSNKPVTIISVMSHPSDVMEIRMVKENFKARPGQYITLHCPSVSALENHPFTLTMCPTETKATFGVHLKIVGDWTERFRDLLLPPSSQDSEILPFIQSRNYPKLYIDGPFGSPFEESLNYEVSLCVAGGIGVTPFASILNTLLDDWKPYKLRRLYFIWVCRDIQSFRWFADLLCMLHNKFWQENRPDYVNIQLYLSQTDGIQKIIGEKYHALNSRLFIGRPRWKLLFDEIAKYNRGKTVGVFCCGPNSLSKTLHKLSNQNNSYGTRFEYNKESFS
Chain of NADPH oxidase 2 (Homo sapiens) (P04839 whole entry, looked up): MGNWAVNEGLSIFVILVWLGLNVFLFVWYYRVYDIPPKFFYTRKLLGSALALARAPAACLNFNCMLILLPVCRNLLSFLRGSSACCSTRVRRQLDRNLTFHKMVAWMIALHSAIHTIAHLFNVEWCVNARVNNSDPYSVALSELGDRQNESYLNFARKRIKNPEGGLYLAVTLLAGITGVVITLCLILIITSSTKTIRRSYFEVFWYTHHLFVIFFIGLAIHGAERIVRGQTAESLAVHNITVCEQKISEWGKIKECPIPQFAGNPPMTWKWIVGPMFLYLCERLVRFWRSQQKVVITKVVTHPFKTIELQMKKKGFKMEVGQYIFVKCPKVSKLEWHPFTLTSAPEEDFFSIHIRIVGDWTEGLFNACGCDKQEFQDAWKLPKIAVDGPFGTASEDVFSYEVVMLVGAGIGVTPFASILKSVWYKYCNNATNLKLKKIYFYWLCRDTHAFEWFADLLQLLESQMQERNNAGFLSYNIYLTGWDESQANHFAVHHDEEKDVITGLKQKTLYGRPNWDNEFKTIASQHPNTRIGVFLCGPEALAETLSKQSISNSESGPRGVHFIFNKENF

SMILES | composite z-score [1] | z-score [2] | z-score [3] | z-score [4] | z-score [5] | composite z-score [6] | composite z-score [7] | composite z-score (Torsin-1A (Homo sapiens) [8]) | composite z-score (Torsin-1A (Homo sapiens) [9]) | composite z-score [10] | z-score [11] | composite z-score [12] | z-score [13] | z-score [14] | z-score [15] | z-score [16] | z-score [17] | z-score [18] | z-score [19] | z-score [20]
C[C@@H]1NC(=O)[C@@H](Cc2ccccc2)NC(=O)[C@@]23C(=O)N[C@@H](Cc4ccccc4)C2[C@H](C)[C@@]2(C)O[C@H]2C3/C=C/C/C=C\CNC1=O (stereo not given in full) | -0.186 | 0.15 (inactive) | 0.111 (inactive) | 3.57 (inactive) | 0.272 (inactive) | -0.963 | -0.187 | 0.406 | 0.32 | 1.45 | -1.02 (inactive) | -0.0046 | 1.92 (inactive) | 0.581 (inactive) | 0.638 (inactive) | 0.159 (inactive) | -0.177 | 0.722 (inactive) | -0.614 (inactive) | 0.523
C#CCN(Cc1ccccc1Br)[C@H](/C=C/c1ccccc1)[C@@H](O)Cc1ccccc1 | -0.356 | -2.2 (inactive) | -0.109 (inactive) | 2.49 (inactive) | -0.697 (inactive) | -0.385 | -0.179 | -0.622 | 0.543 | -0.866 | 1.47 (inactive) | 0.0999 | 1.22 (inactive) | 0.535 (inactive) | -0.553 (inactive) | 0.132 (inactive) | -0.135 | -0.193 (inactive) | 0.109 (inactive) | -0.639
COc1ccc([Si](C)(C)[C@@H]2[C@@H](CCO)O[C@]3(C(=O)N(Cc4ccccc4)c4ccc(N5CCOC5=O)cc43)[C@H]2C)cc1 | 0.0035 | -5.88 (inactive) | -1.37 (inactive) | 3.23 (inactive) | -0.205 (inactive) | 0.242 | -0.016 | 0.151 | 0.817 | 1.39 | 0.519 (inactive) | 0.042 | 3.02 (inactive) | -0.0856 (inactive) | 0.796 (inactive) | -1.09 (inactive) | 2.12 | -0.245 (inactive) | 0.699 (inactive) | -1.07
CCOC(=O)C[C@H]1[C@H](OC(=O)c2ccccc2-c2ccccc2)[C@@H](NC(=O)c2ccc3ccccc3c2)c2cc(OCCCO)ccc2N1C(=O)c1ccccc1 | 0.331 | -0.399 (inactive) | 1.6 (inactive) | 2.94 (inactive) | -0.0955 (inactive) | 0.157 | 0.102 | 0.0464 | 0.472 | 0.536 | 0.142 (inactive) | -0.152 | 1.05 (inactive) | 0.844 (inactive) | 0.652 (inactive) | 0.23 (inactive) | -0.0193 | 0.595 (inactive) | 0.89 (inactive) | 1.53
COC(=O)[C@@]1(Cc2ccc(F)cc2)[C@H]2c3cc(C(=O)N4CCCC4)n(CCc4c[nH]c5ccccc45)c3C[C@H]2CN1C(=O)c1ccccc1 | 0.407 | -3.01 (inactive) | 1.82 (inactive) | 0.587 (inactive) | 0.668 (inactive) | 1.91 | 0.668 | -0.0812 | 0.321 | -0.393 | -2.35 (inactive) | 1.04 | 2.02 (inactive) | 0.946 (inactive) | 0.805 (inactive) | 1.06 (inactive) | -0.142 | 0.515 (inactive) | 0.988 (inactive) | 1.9
COc1cc2c(cc1O)C(C1CC1)N(Cc1cccc(OC(F)(F)F)c1)CC2 (stereo not given) | 0.0616 | -3.88 (inactive) | 0.73 (inactive) | -0.581 (inactive) | 0.0388 (inactive) | -0.41 | -0.285 | -0.0876 | 0.315 | 0.908 | -0.933 (inactive) | -0.105 | 2.92 (inactive) | 0.325 (inactive) | -0.222 (inactive) | 0.032 (inactive) | -0.759 | -5.01 (inactive) | -2.98 (inactive) | -4.25
CO[C@H]1O[C@H](CO)[C@@H](OC(=O)Nc2ccc(Br)cc2)[C@@H]2OC(=O)[C@@H](Cc3ccccc3)C/C=C/C[C@H](Cc3ccccc3)C(=O)O[C@@H]12 | 0.891 | -5.16 (inactive) | -0.435 (inactive) | -0.263 (inactive) | -0.396 (inactive) | -0.0062 | 0.115 | 0.048 | 0.91 | 0.0376 | 0.931 (inactive) | 0.057 | 3.36 (inactive) | 0.956 (inactive) | -1.12 (inactive) | 1.35 (inactive) | 0.311 | 0.647 (inactive) | 0.263 (inactive) | 0.0979
COc1cc2c(cc1O)C=[N+](Cc1sc3ccccc3c1Cl)CC2 | -0.245 | -2.33 (inactive) | 0.206 (inactive) | -0.348 (inactive) | 0.982 (inactive) | 0.0042 | -0.0308 | 0.166 | 0.276 | 0.66 | -0.569 (inactive) | 0.065 | 5.58 (inactive) | 2 (inactive) | -0.703 (inactive) | 1.58 (inactive) | -0.336 | -3.84 (inactive) | -2.35 (inactive) | -4.02
CCCNC(=O)[C@@]1(Sc2ccc(C)cc2)CC(=O)N(C2Cc3ccccc3C2)[C@@H]1c1ccc(CO)cc1I | 0.196 | -0.812 (inactive) | 0.594 (inactive) | -0.374 (inactive) | 1.73 (inactive) | 0.419 | 0.27 | 0.418 | 0.309 | 0.737 | 0.815 (inactive) | 0.844 | 9.9 (active) | 2.14 (inactive) | -0.377 (inactive) | 0.695 (inactive) | -0.303 | 0.716 (inactive) | -0.892 (inactive) | 0.67
